# Bioassay records: PubChem BioAssay, National Center for Advancing Translational Sciences (NCATS)
# An excerpt weighted towards active compounds, which were near 11% of everything screened.
# NPSR antagonist: neuropeptide S receptor (human) antagonism, cAMP | Q6W5P4 | CHO-NPSR cells, cAMP TR-FRET, antagonist mode | Potency, µM (series often up to 38.3 µM), for the others: at the top dose activity change, negative = inhibition, hits mostly inhibitors | 220,000 tested, 1% active | AID 1461; note: potency is the fitted concentration of half-maximal effect; nearly all actives have a fitted effect of over 50% in size
# Target sequence (Q6W5P4 whole entry, looked up): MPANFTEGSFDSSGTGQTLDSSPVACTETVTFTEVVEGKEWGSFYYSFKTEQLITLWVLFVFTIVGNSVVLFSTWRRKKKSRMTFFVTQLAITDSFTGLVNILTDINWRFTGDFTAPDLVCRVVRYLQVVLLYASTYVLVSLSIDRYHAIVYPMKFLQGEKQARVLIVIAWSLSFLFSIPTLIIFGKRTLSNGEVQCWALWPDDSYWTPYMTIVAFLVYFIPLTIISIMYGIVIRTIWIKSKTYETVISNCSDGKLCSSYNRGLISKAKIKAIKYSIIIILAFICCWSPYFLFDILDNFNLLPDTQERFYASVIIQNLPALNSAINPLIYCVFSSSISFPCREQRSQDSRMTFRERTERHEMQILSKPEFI
# IMPase cell inh: cell-permeable inhibitors of inositol monophosphatase (IMPase); inhibition (IP1 accumulation), % at 46.1 µM; P97697; 120,000 tested, under 10 active; CHO-M1 cells, IP1 accumulation, HTRF TR-FRET ratio; AID 901; active = well fitted curve in the direction sought with a large enough effect in the signal ratio, not every such curve was filed as active; inconclusive = small, poorly fitted or top-dose-only effect, or a change in a side signal; inactive = no such curve, though single readings can be large or run the other way; the % refers to the signal ratio;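 note: cells stimulated with carbachol in lithium chloride buffer; plate controls were DMSO basal wells for no effect and reference inhibitor wells for full effect; higher means more IMPase inhibition seen as more IP1 and lower FRET ratio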
#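 Measured: the HTRF emission ratio (665/620 nm) plus the 620 nm donor channel, each fitted to the Hill equation to give AC50. Cells were CHO-M1 given compounds up to 46 uM and a 30 min carbachol stimulation at 37C.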
# ALDH1A1 inh: inhibitors of human aldehyde dehydrogenase 1A1; Purified ALDH1A1, NADH fluorescence, propionaldehyde substrate; Potency, µM (titrated, usually from 75.3 µM), for inactives: top-dose activity, negative = inhibition, usual class: inhibitors; 220,000 tested, 7.3% active; active = well fitted inhibition curve with a large enough effect, not every such curve was filed as active; inconclusive = small, poorly fitted or top-dose-only effect, or another doubt; inactive = no such curve, though single readings can be large or run the other way;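 note: potency is the fitted concentration of half-maximal effect; plate controls were no enzyme wells and a reference inhibitor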
# HPGD block: inhibitors of human 15-hydroxyprostaglandin dehydrogenase (HPGD). P15428. purified HPGD, NADH fluorescence kinetic, PGE2 substrate. Potency, µM, without a hit: at the highest dose activity change, negative = inhibition, most hits filed as inhibitors. 150,000 tested, 4.3% active; active = well fitted inhibition curve with a large enough effect, not every such curve was filed as active; inconclusive = small, poorly fitted or top-dose-only effect, or another doubt; inactive = no such curve, though single readings can be large or run the other way; note: potency is the fitted concentration of half-maximal effect
# Target sequence (P15428 whole entry, looked up): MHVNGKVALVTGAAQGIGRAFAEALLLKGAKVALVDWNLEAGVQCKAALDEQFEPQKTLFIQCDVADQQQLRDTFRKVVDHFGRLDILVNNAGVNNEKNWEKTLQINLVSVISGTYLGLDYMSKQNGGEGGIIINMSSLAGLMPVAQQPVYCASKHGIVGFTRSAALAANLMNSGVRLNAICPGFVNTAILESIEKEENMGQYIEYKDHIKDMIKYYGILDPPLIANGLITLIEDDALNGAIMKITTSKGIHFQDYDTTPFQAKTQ
#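 20 nM HPGD preincubated 15 min at room temperature with compound in 50 mM Tris-HCl pH 8, 0.01% Tween 20. Started with 1 mM NAD+ and 30 uM prostaglandin E2; NADH fluorescence (360/450 nm) read 5 times over 30-s intervals, last minus first.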
# IMPase Li cell: IMPase inhibition in cells with lithium potentiation; Potency, µM (top dose mostly 59.4 µM), for inactives: top-dose activity, negative = IMPase inhibition, actives largely listed as inhibitors; AID 1457; CHO-M1 cells, IP1 TR-FRET (IP-One), carbachol + lithium; 210,000 tested, 0.35% active;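 note: IP1 builds up when IMPase is blocked and the TR-FRET signal falls; potency is the fitted concentration of half-maximal effect; plate controls were basal vehicle for no effect and high inhibitor control for full effect; nearly all actives have a fitted effect of over 50% in size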
#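 CHO cells stably expressing M1 receptor (2000/well) were cultured 16–30 h, then exposed to compounds with a small lithium addition for 30 min at 37C. IP1 was measured by TR-FRET competition; AC50 from Hill fits.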
# PNC inhibitor: perinucleolar compartment assembly inhibition | PC3M PTB-GFP, PNC prevalence imaging, 16 h; active compounds read low | activity change (PNC), negative = inhibition, % at 10 µM | 140,000 tested, 3.1% active | AID 2417;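 active = readout at or below -70, meaning at least 70% loss of cells showing the perinucleolar compartment, a nuclear body marking cancer cells; inconclusive = readout between -30 and a set limit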;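 note: plate controls were DMSO wells for no effect and camptothecin positive control wells for full effect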
#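 PC3M cells stably expressing PTB-GFP, 750–1000 cells/well, treated 16 h at 37 °C with compound (23 nl of library stock), in duplicate. After paraformaldehyde fixation and Hoechst stain, imaged at 20x; PNC prevalence scored by image analysis.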
# * = called active by the depositor; ? = inconclusive; . = no result shown; [ ] = remark or other dose. Unless noted, calls come from the whole dose curve; as a rule, active = well fitted curve in the direction sought with a large enough effect; inconclusive = small, poorly fitted or top-dose-only effect, or another doubt; inactive = no such curve, though single readings can be large; an effect the other way counts as inactive or inconclusive. Unless noted, % is set by controls: 0 for no effect and ±100 for the full control effect.
SMILES,NPSR antagonist,IMPase cell inh,ALDH1A1 inh,HPGD block,IMPase Li cell,PNC inhibitor
Cc1ccc(Nc2nc(C3CC3)cs2)cc1,-9%,-1,?,-16%,11%,-119*
O=C(NCc1cccs1)C1CCN(c2ccc(S(=O)(=O)N3CCOCC3)cc2Cl)CC1,?,7,0%,-21%,13%[38.3 µM],-124*
CN(Cc1ccccc1)C(=O)c1oc(=O)c2ccccc2c1-c1ccccc1,-24%,.,?,-9%,15%,82
Cc1ccc(-n2cc3c(=O)n(C)c(=O)n(C)c3c2)cc1C,-3%[46.1 µM],-6,14µM*,-19%,1%[38.3 µM],16
CCC(C)(C)n1nnnc1CN1CCC(NC(=O)c2ccc(Br)cc2)CC1,15%[46.1 µM],9,5µM*,-13%,21%,?
Cc1cc(C2C(=O)CC(=O)CC2c2ccccc2)on1 (stereo not given),-19%[46.1 µM],?,10µM*,-20%,4%[38.3 µM],-17
Cc1c(N2C(=O)C(=O)/C(=C(/O)c3ccc(Br)cc3)C2c2cccnc2)c(=O)n(-c2ccccc2)n1C (stereo not given),-36%,.,-3%,.,8.9µM*,.
CCOC(=O)c1cccc(NC(=O)CSc2nnnn2C)c1,-6%[46.1 µM],-1,11%,0%,4%[38.3 µM],?
COCc1cc(C)nc(N2CCOCC2)c1C#N,5%[46.1 µM],0,?,?,-12%[38.3 µM],0
Cc1ccccc1NC(=O)Cc1nc(CCl)cs1,-1%,.,11µM*,20µM*,-2%,?
CC(C)CC(=O)Nc1ccc2ccccc2c1,-3%[7.67 µM],.,-5%,.,4%,.
NNC(=O)c1cc2sccc2s1,-12%,.,2.5µM*,.,.,.
CCCc1nn2c(=O)cc(O)nc2s1,21%,.,6%,3%,-3%,?
O=c1[nH]c2ccccc2c(O)c1O,-20%,.,0.56µM*,.,.,.
O=C1NC[C@@H](Cc2ccc(O)cc2)N(CC2CCCCC2)C1=O,11%,.,.,.,.,.
CCCCCC(=O)O[C@]1(C(C)=O)CC[C@H]2[C@@H]3CCC4=CC(=O)CC[C@]4(C)[C@H]3CC[C@@]21C,10µM*,.,-13%,-11%,14%,-1
O=S(=O)(c1cnc(Cl)c(Br)c1)N1CCN(c2ncccn2)CC1,4%,.,0.35µM*,.,.,.
Cc1nonc1CC(=O)N1CCc2c([nH]c3ccccc23)C1c1ccccc1F (stereo not given),-14%,.,?,.,-4%,.
C(=N\Nc1ccccc1)/c1ccc(N2CCOCC2)cc1,-12%[46.1 µM],3,6.3µM*,14µM*,-2%[38.3 µM],64
C=CCn1c2ccccc2c2nnc(SCN3C(=O)c4ccccc4C3=O)nc21,?,11,28µM*,-29%,5%[38.3 µM],46
CNC(=O)C1=C(C)n2c(nc3ccccc32)NC1c1ccc(OC)cc1 (stereo not given),-11%,.,-2%,-4%,-5%,-114*
Cc1ccc(S(=O)(=O)NCCN(CCNS(=O)(=O)c2ccc(C)cc2)S(C)(=O)=O)cc1,-14%[46.1 µM],0,?,-5%,-6%[38.3 µM],-3
COc1ccc(/C=N\NC(=O)COc2ccc(Cl)cc2Cl)c(C(=O)O)c1OC,9%,-13,2%,-6%,0%,?
Cc1ccc2cc(C3CC(c4ccco4)=NN3C(=O)CCCC(=O)O)c(Cl)nc2c1 (stereo not given),15%[7.67 µM],.,.,.,.,.
COCCCNC(=O)/C=C/c1c(Cl)cccc1Cl,6%,.,-7%,16µM*,-7%,42
SMILES,NPSR antagonist,IMPase cell inh,ALDH1A1 inh,HPGD block,IMPase Li cell,PNC inhibitor
Cc1c(C=O)c2ccccn2c1C(=O)c1ccc(Cl)c([N+](=O)[O-])c1,-7%,.,2.8µM*,.,18%,.
O=c1oc2ccccc2c(O)c1/C=C1\C=Nc2ccccc21,?,0,13µM*,2.2µM*,0%[38.3 µM],49
Cc1ccc(S(=O)(=O)N(CC(=O)NCC2CCCO2)c2cccc([N+](=O)[O-])c2)cc1 (stereo not given),-12%,.,14µM*,.,.,.
CCOC(=O)c1cnc2c(-c3ccc(Cl)cc3)cnn2c1C,-17%,.,1%,.,-1%,.
COc1ccc(N2CCC(CNS(=O)(=O)c3cccc(C(F)(F)F)c3)C2)cc1 (stereo not given),-17%[46.1 µM],4,8.9µM*,-19%,12%[38.3 µM],8
O=C(c1cc2cc(Br)cc(Br)c2oc1=O)N1CCCC1,7%[46.1 µM],0[0.369 µM],?,28µM*,-2%,-19
O=C(NCC1CCCO1)c1ccc(Cn2c(=S)[nH]c3ccccc3c2=O)cc1 (stereo not given),0%,.,-9%,.,2%,.
O=c1[nH]c2ccc(Cl)cc2c(O)c1Cc1ccccc1,5%,.,?,.,-16%,.
C/C=C/C=C/C(=O)N1CC[C@]23c4ccccc4N[C@H]4N(C)c5cccc6c5[C@]42CCN([C@H]6C2OC2(C)C)[C@H]13 (stereo not given in full),-45%,.,.,.,.,.
Cc1nn(C)cc1C1C2=C(CC(C)(C)CC2=O)N(c2ccccc2)C2=C1C(=O)CC(C)(C)C2,-7%[46.1 µM],0,?,?,35%[38.3 µM],?
Cc1nnc(SCC(=O)Nc2sc3c(c2C#N)CCCCC3)n1N,-10%[46.1 µM],3,22µM*,-7%,12%[38.3 µM],23
O=C(O)CCC1(c2ccccc2)NC(=O)NC1=O (stereo not given),-15%,.,.,.,.,.
CC(C)c1ccc(S(=O)(=O)/N=C2/C=CC(=O)c3ccccc32)cc1,-12%,.,25µM*,.,4%,.
COc1ccc(-c2nc3ccccc3o2)cc1NC(=O)COc1c(C)cc(Cl)cc1Cl,.,1,.,.,.,.
N#Cc1c(Sc2ncc(C(F)(F)F)cc2Cl)nsc1C/C=N\OCc1ccccc1Br,10µM*,11,10µM*,-25%,-1%[38.3 µM],-1
COc1ccc(COc2ccccc2C(N)=O)cc1F,3%,.,2%,-17%,-1%,48
Cc1cc(C)nc(-n2nc(C)cc2NC(=O)CN2CCC(C)CC2)n1,5%[7.67 µM],1,3.5µM*,1%,8%[38.3 µM],17
COCCNS(=O)(=O)c1ccc(F)c(OC)c1,-5%[46.1 µM],-6,5%,-12%,29%[38.3 µM],?
Cc1ccc(S(=O)(=O)/C=C\C#N)cc1,.,12,0.011µM*,3.5µM*,37%,.
O=C(OCC(=O)N1CCc2ccccc21)c1c2c(nc3ccccc13)CCCC2,?,7,3%,.,.,-110*
O=C(Nc1ccc2oc(-c3cccc(Cl)c3Cl)nc2c1)c1cccc(Br)c1,.,-6,.,.,.,.
Cc1ccc(S(=O)(=O)/C(C#N)=C/c2c(N3CCN(C)CC3)nc3ccccn3c2=O)cc1,-1%[7.67 µM],5,?,-10%,4%[38.3 µM],27
CCN1CCN(CCCNC(=O)c2cn(CCOC)c(=O)c3c2c2ccccc2n3C)CC1,-8%[46.1 µM],7,?,?,5%,-101*
CCOCC(=O)Nc1ccc2c(c1)OCCO2,-26%[46.1 µM],-5,?,14µM*,5%[38.3 µM],?
Cc1ccc(-n2c(C)cc(C(=O)CSc3nncs3)c2C)cc1,-28%[46.1 µM],11,6%,25µM*,10%[38.3 µM],?
CC(C)CN(C(=O)COC(=O)c1ccc2c(c1)NC(=O)CS2)C1CCS(=O)(=O)C1 (stereo not given),0%[46.1 µM],1,40µM*,?,-4%[38.3 µM],?
